Source: PubChem BioAssay (EPA / NIEHS)
Active and inactive are the calls of the source. The calls were made as follows: active = hit-call score of the fitted dose curve at least 0.9, where 1 is the maximum; inactive = score below 0.9.

Experiments:
[1] = Tanguay_ZF_120hpf_MORT: Oregon State University Tanguay Lab 120 Hour Post-fertilization zebrafish Assay for Mortality (AID 2284399)
How it was run: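 Mortality, recorded present/absent via brightfield imaging at 24 and 120 hpf, in 5D zebrafish embryos exposed statically from 6 hpf after pronase chorion removal. Exposure at 28C, 0.64% DMSO vehicle, DMSO baseline.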

[2] = Tanguay_ZF_120hpf_EDEM: Oregon State University Tanguay Lab 120 Hour Post-fertilization zebrafish Assay for Edema Malformation (AID 2284400)
Procedure: (§1) Tanguay_ZF_120hpf is a whole embryo, multiplexed endpoint assay using zebrafish larvae exposed for 120 hours post fertilization on a 96-well plate.Tanguay_ZF_120hpf_EDEM is one of one assay component(s) measured or calculated from the Tanguay_ZF_120hpf assay. It is designed to make measurements of zebrafish development as detected with brightfield microscopy of developing zebrafish embryos.Data from the assay component Tanguay_ZF_120hpf_EDEM was analyzed into 1 assay endpoints. This assay endpoint, Tanguay_ZF_120hpf_EDEM, was analyzed in the positive analysis fitting direction relative to DMSO as the negative control and baseline of activity. […]
(§2) Zebrafish husbandry: Tropical 5D wild-type adult zebrafish were housed in at an approximate density of 1000 per 100 gallon tank at the Sinnhuber Aquatic Research Laboratory, Oregon State University, Corvallis, OR. […] At 24 hpf, embryos were assessed for photomotor response using a custom photomotor response analysis tool (PRAT) and for developmental toxicity endpoints (MO24: mortality at 24 hpf, DP: developmental progression, SM: spontaneous movement, and NC: notochord distortion). At 120 hpf, locomotor activity was measured using Viewpoint Zebralab and assessed for 13 endpoints. […] If mortality occurred for an embryo (at either 24 or 120 hpf), the non-mortality endpoints were not measured.

[3] = Tanguay_ZF_120hpf_MUSC: Oregon State University Tanguay Lab 120 Hour Post-fertilization zebrafish Assay for Muscle Malformation (AID 2284401)
Procedure: as §1, with “plate.Tanguay_ZF_120hpf_MUSC” for “plate.Tanguay_ZF_120hpf_EDEM”, “Tanguay_ZF_120hpf_MUSC” for “Tanguay_ZF_120hpf_EDEM”, “Tanguay_ZF_120hpf_MUSC,” for “Tanguay_ZF_120hpf_EDEM,”
as §2

[4] = Tanguay_ZF_120hpf_BRN: Oregon State University Tanguay Lab 120 Hour Post-fertilization zebrafish Assay for Brain Region Malformation (AID 2284402)
How it was run: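 Binary brightfield scoring of brain malformation at 120 hpf in 5D wild-type larvae, chorion removed with pronase at 4 hpf. Static exposure began at 6 hpf, 28C, sealed plates, DMSO 0.64% (vol/vol) as vehicle baseline.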

[5] = Tanguay_ZF_120hpf_TCHR: Oregon State University Tanguay Lab 120 Hour Post-fertilization zebrafish Assay for Touch Responsive (AID 2284403)
Procedure: as §1, with “plate.Tanguay_ZF_120hpf_TCHR” for “plate.Tanguay_ZF_120hpf_EDEM”, “Tanguay_ZF_120hpf_TCHR” for “Tanguay_ZF_120hpf_EDEM”, “Tanguay_ZF_120hpf_TCHR,” for “Tanguay_ZF_120hpf_EDEM,”
as §2

[6] = Tanguay_ZF_120hpf_ANY: Oregon State University Tanguay Lab 120 Hour Post-fertilization zebrafish Assay for Any Mortality and Malformation (AID 2284404)
Procedure: as §1, with “plate.Tanguay_ZF_120hpf_ANY” for “plate.Tanguay_ZF_120hpf_EDEM”, “developmental malformations and mortality” for “zebrafish development”, “and combines scoring from 13 other assay components measuring more specific morphologies.Data” for “of developing zebrafish embryos.Data”, “Tanguay_ZF_120hpf_ANY” for “Tanguay_ZF_120hpf_EDEM”, “Tanguay_ZF_120hpf_ANY,” for “Tanguay_ZF_120hpf_EDEM,”
Zebrafish husbandry: Tropical 5D wild-type adult zebrafish were housed in at an approximate density of 1000 per 100 gallon tank at the Sinnhuber Aquatic Research Laboratory, Oregon State University, Corvallis, OR. […] At 24 hpf, embryos were assessed for photomotor response using a custom photomotor response analysis tool (PRAT) and for developmental toxicity endpoints (MO24: mortality at 24 hpf, DP: developmental progression, SM: spontaneous movement, and NC: notochord distortion). At 120 hpf, locomotor activity was measured using Viewpoint Zebralab and assessed for 13 endpoints. […]

[7] = CCTE_Padilla_ZF_Score.Craniofacial: CCTE's 144 Hour Post-fertilization zebrafish Assay Score for Craniofacial Malformation, Padilla Lab (AID 2284405)
Procedure: (§3) CCTE_Padilla_ZF_Phenotype_Score is a whole embryo, multiplexed assay using zebrafish ova exposed for 144 hours post fertilization on a 96-well plate.CCTE_Padilla_ZF_Score.Craniofacial is one of one assay component(s) measured or calculated from the CCTE_Padilla_ZF_Phenotype_Score assay. It is designed to make measurements of zebrafish development as detected with brightfield microscopy of developing zebrafish embryos.Data from the assay component CCTE_Padilla_ZF_Score.Craniofacial was analyzed into 1 assay endpoints. This assay endpoint, CCTE_Padilla_ZF_Score.Craniofacial, was analyzed in the positive analysis fitting direction relative to DMSO as the negative control and baseline of activity. Using a type of viability reporter, gain-of-signal activity can be used to understand changes in developmentals as they relate to the whole embryo. To generalize the intended target to other relatable targets, this assay endpoint is annotated to the zebrafish development intended target family, where the subfamily is craniofacial morphogenesis.
(§4) Zebrafish husbandry: Wild type adult zebrafish (Danio rerio; undefined outbred stock obtained from Aquatic Research Organisms, Hampton, NH, 03842) were housed in an AAALAC-approved animal facility at 28C with a 14:10 h light: dark cycle (lights on at 08:30 h). […]

[8] = CCTE_Padilla_ZF_Score.Edema: CCTE's 144 Hour Post-fertilization zebrafish Assay Score for Edema Malformation, Padilla Lab (AID 2284406)
How it was run: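 Edema scored at 6 dpf by two blinded observers under a stereo microscope, in single outbred wild-type larvae exposed from 6-8 hpf in sealed wells (Hanks', 26C, 14:10 h light) and chemical-free after a 5 dpf rinse.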

[9] = CCTE_Padilla_ZF_Score.Spine: CCTE's 144 Hour Post-fertilization zebrafish Assay Score for Spine Malformation, Padilla Lab (AID 2284407)
How it was run: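 Spine malformation scored at 6 dpf by two independent blinded observers under stereomicroscope, after static sealed exposure from 6–8 hpf at 26C in Hanks' solution with rinse on 5 dpf. Positive-direction fit against DMSO control.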

[10] = CCTE_Padilla_ZF_Score.Swim_bladder: CCTE's 144 Hour Post-fertilization zebrafish Assay Score for Swim Bladder Malformation, Padilla Lab (AID 2284408)
Procedure: as §3, with “plate.CCTE_Padilla_ZF_Score.Swim_bladder” for “plate.CCTE_Padilla_ZF_Score.Craniofacial”, “CCTE_Padilla_ZF_Score.Swim_bladder” for “CCTE_Padilla_ZF_Score.Craniofacial”, “CCTE_Padilla_ZF_Score.Swim_bladder,” for “CCTE_Padilla_ZF_Score.Craniofacial,”, “swim bladder” for “craniofacial”
as §4

Measured: AC50

CCNS(=O)(=O)C(F)(F)C(F)(F)C(F)(F)C(F)(F)C(F)(F)C(F)(F)C(F)(F)C(F)(F)F
inactive: [1] | [3] | [4] | [5] | [7] | [9]
active: [2] 62.9 µM | [6] 62.1 µM | [8] 2.86 µM | [10] 3.57 µM
